Measured values: PubChem BioAssay (Tox21)
Inconclusive results are not listed. Calls of active or inactive are those of the source. The call rests on the fitted dose curve; in most records, active means well fitted curve in the direction sought with a large enough effect in the repeat runs; inconclusive means weak or mixed curves; inactive means no such curve, though single readings can be large; an effect the other way counts as inactive or inconclusive.

How the values were obtained:
[1] = Human pregnane X receptor (PXR) small molecule agonists, qHTS cell viability counter screen (AID 1346977); further: nearly all actives have a fitted effect of over 50% in size
Method in brief: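 PXR-Luc HepG2 cells (2,000/well, 5% charcoal-stripped FBS) preincubated 5 hr, then exposed to compounds 24 hr at 37 C. Viability read in the same wells by CellTiter-Fluor fluorescence, reagent added at 23 hr, 1 hr incubation.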

[2] = Caspase-3/7 induction in CHO-K1 cells by small molecules, qHTS cell viability counter screen (AID 1346979); further: nearly all actives have a fitted effect of over 35% in size
Method in brief: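 Wild-type CHO-K1 cells (1,500/well) treated with compound after 5 h plating; after 16 h at 37C, viability read as CellTiter-Fluor fluorescence following 1 h reagent incubation, in the same wells as the caspase read.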

[3] = Caspase-3/7 induction in CHO-K1 cells by small molecules, qHTS assay (AID 1346980); further: nearly all actives have a fitted effect of over 15% in size
Method in brief: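 Wild-type CHO-K1 cells exposed to compounds for 17hr at 37 C, 5% CO2. Caspase-3/7 activity then measured by Caspase-Glo 3/7 luminescence after 30min at room temperature.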

[4] = Caspase-3/7 induction in HepG2 cells by small molecules, qHTS cell viability counter screen (AID 1346981); further: series mostly up to about 92 µM; nearly all actives have a fitted effect of over 30% in size
Method in brief: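 Steps: seed 2,000 HepG2 cells per well; incubate 5 hr at 37 C; pin-add compounds in DMSO; incubate 16 hr; add CellTiter-Fluor; after 1 hr at 37 C and 5% CO2, read fluorescence.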

[5] = target: Nuclear receptor subfamily 1 group I member 2 (Homo sapiens) (UniProt O75469); test: Human pregnane X receptor (PXR) small molecule agonists, qHTS assay (AID 1346982); further: nearly all actives have a fitted effect of over 35% in size; further: potency means the concentration at half of the fitted maximal effect
Method in brief: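 Agonist mode qHTS: PXR-Luc HepG2 cells plated 5 hr before DMSO-dissolved compounds were pinned in, cultured 24 hr at 37 C, 5% CO2; ONE-Glo luminescence readout.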

[6] = target: Nuclear receptor subfamily 1 group I member 2 (Rattus norvegicus) (UniProt Q9R1A7); test: Rat pregnane X receptor (rPXR) activation by small molecules, qHTS assay (AID 1346983); details: rPXR luciferase reporter cells, One-Glo luminescence, 24 h; max activation: hits give high values; further: nearly all actives have a fitted effect of over 20% in size
Method in brief: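 Cell-based rPXR activation assay: rPXR cells, 2,000 per well, rested 5hr at 37 C, then exposed to compounds in DMSO for 24 hr at 37 C. Luciferase activity read by One-Glo luminescence after 30 min at room temperature.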

[7] = target: Nuclear receptor subfamily 1 group I member 2 (Homo sapiens) (UniProt O75469); test: CYP3A4 induction through human pregnane X receptor (PXR) by small molecules, qHTS assay (AID 1346984); further: nearly all actives have a fitted effect of over 40% in size
Method in brief: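 Steps: seed DPX-2 cells, 5 hr at 37C; pin-transfer compounds; 24 hr at 37C; add Luciferin-IPA (3uM final), 3 hr at 37C; add One-Glo, 30 min RT; read luminescence.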

[8] = target: Cytochrome P450 2D6 (Homo sapiens) (UniProt P10635); test: Cytochrome P450 Family 2 Subfamily D Member 6 (CYP2D6) small molecule antagonists: luciferase reporter qHTS assay (AID 1671196); further: nearly all actives have a fitted effect of over 50% in size; further: potency means the concentration at half of the fitted maximal effect
Method in brief: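 P450-Glo format: CYP2D6 converts a proluciferin substrate to luciferin in an NADPH-driven reaction lasting 1 h at room temperature. Light output, proportional to CYP2D6 activity, reflects interference by test chemicals.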

[9] = target: Cytochrome P450 2C19 (Homo sapiens) (UniProt P33261); test: Cytochrome P450 Family 2 Subfamily C Member 19 (CYP2C19) small molecule antagonists: luciferase reporter qHTS assay (AID 1671197); further: nearly all actives have a fitted effect of over 65% in size; further: potency means the concentration at half of the fitted maximal effect
Method in brief: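 P450-Glo CYP2C19 system: enzyme-substrate mix with compound 10 min at room temperature, then NADPH regeneration solution, 1 h at 37C. Proluciferin-to-luciferin conversion detected by luminescence after 20 min with detection reagent; ketoconazole as positive control.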

[10] = target: Cytochrome P450 2C9 (Homo sapiens) (UniProt P11712); test: Cytochrome P450 Family 2 Subfamily C Member 9 (CYP2C9) small molecule antagonists: luciferase reporter qHTS assay (AID 1671198); further: nearly all actives have a fitted effect of over 50% in size; further: potency means the concentration at half of the fitted maximal effect
Method in brief: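 P450-Glo proluciferin substrate with CYP2C9 enzyme; 10 min RT preincubation, then NADPH regeneration 1 h at 37C; luciferin detection reagent 20 min RT, luminescence in relative luminescence units.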

[11] = target: Voltage-gated inwardly rectifying potassium channel KCNH2 (Homo sapiens) (UniProt Q12809); test: Human Ether-a-go-go-Related Gene (hERG) channel small molecule antagonists: fluorescence cell-based qHTS assay (AID 1671200);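 further: hERG-expressing U2OS cells given a thallium stimulus after FluxOR II dye loading; series mostly up to about 77 µM; nearly all actives have a fitted effect of over 50% in size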
Method in brief: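 hERG-U2OS cells plated overnight at 37 C, loaded with FluxOR II dye 1 h at RT in dark; after 10 min, thallium stimulus added. Fluorescence (480/540 nm) read kinetically for 2 min at 1 s intervals.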

[12] = Caspase-3/7 induction in HepG2 cells by small molecules, qHTS assay (AID 1346978); further: nearly all actives have a fitted effect of over 15% in size
Method in brief: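 Wild-type HepG2 cells, 2,000/well, settled 5 hr at 37 C and 5% CO2, then compound-treated for 17 hr; caspase-3/7 activity read by luminescent Caspase-Glo 3/7 after 30 min at room temperature.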

[13] = target: Cytochrome P450 1A2 (Homo sapiens) (UniProt P05177); test: Cytochrome P450 Family 1 Subfamily A Member 2 (CYP1A2) small molecule antagonists: luciferase reporter qHTS assay (AID 1671199); further: nearly all actives have a fitted effect of over 50% in size; further: potency means the concentration at half of the fitted maximal effect
Method in brief: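 Inhibition of CYP1A2 conversion of proluciferin to luciferin, detected by luminescence. Reaction run 1 h at room temperature with NADPH regeneration after brief compound preincubation.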

[14] = target: Cytochrome P450 3A4 (Homo sapiens) (UniProt P08684); test: Cytochrome P450 Family 3 Subfamily A Member 4 (CYP3A4) small molecule antagonists: luciferase reporter qHTS assay (AID 1671201)
Method in brief: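 P450-Glo CYP3A4 luminescent assay: compounds preincubated 10 min at room temperature with enzyme and proluciferin substrate, NADPH regeneration added, 1 h room-temperature reaction, stopped with luciferin detection reagent; luminescence read after 20 min. Ketoconazole positive control.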
On the % scale 0 is the no-effect control and ±100 the full control effect.

Chain of Cytochrome P450 1A2 (Homo sapiens) (P05177 whole entry, looked up): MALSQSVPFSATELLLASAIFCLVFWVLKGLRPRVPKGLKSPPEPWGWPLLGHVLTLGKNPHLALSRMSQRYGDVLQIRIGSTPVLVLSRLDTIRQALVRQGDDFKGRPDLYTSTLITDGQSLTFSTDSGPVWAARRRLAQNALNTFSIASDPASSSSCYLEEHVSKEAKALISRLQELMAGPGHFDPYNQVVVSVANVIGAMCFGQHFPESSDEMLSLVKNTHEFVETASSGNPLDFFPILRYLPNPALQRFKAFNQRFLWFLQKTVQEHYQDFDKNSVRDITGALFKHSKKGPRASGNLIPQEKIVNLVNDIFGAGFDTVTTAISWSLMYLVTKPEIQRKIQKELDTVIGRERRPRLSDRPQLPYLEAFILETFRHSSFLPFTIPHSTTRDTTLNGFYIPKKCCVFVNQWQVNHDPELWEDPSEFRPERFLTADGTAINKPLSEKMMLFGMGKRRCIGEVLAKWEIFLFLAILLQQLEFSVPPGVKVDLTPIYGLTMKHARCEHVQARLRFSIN
Chain of Cytochrome P450 2C9 (Homo sapiens) (P11712 whole entry, looked up): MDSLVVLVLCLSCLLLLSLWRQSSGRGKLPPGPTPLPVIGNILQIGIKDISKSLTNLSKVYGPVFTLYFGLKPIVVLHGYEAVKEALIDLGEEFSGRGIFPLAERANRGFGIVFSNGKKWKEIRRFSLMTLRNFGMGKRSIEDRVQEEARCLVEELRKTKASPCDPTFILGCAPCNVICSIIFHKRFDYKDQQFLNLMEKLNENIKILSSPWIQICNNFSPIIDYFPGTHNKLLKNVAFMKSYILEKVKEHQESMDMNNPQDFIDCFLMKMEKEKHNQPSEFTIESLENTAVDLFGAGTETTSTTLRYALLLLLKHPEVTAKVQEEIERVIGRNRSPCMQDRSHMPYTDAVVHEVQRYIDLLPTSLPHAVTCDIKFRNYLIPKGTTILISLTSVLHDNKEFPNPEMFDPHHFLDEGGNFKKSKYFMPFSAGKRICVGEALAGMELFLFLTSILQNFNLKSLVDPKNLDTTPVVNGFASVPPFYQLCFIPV
Chain of Voltage-gated inwardly rectifying potassium channel KCNH2 (Homo sapiens) (Q12809 whole entry, looked up): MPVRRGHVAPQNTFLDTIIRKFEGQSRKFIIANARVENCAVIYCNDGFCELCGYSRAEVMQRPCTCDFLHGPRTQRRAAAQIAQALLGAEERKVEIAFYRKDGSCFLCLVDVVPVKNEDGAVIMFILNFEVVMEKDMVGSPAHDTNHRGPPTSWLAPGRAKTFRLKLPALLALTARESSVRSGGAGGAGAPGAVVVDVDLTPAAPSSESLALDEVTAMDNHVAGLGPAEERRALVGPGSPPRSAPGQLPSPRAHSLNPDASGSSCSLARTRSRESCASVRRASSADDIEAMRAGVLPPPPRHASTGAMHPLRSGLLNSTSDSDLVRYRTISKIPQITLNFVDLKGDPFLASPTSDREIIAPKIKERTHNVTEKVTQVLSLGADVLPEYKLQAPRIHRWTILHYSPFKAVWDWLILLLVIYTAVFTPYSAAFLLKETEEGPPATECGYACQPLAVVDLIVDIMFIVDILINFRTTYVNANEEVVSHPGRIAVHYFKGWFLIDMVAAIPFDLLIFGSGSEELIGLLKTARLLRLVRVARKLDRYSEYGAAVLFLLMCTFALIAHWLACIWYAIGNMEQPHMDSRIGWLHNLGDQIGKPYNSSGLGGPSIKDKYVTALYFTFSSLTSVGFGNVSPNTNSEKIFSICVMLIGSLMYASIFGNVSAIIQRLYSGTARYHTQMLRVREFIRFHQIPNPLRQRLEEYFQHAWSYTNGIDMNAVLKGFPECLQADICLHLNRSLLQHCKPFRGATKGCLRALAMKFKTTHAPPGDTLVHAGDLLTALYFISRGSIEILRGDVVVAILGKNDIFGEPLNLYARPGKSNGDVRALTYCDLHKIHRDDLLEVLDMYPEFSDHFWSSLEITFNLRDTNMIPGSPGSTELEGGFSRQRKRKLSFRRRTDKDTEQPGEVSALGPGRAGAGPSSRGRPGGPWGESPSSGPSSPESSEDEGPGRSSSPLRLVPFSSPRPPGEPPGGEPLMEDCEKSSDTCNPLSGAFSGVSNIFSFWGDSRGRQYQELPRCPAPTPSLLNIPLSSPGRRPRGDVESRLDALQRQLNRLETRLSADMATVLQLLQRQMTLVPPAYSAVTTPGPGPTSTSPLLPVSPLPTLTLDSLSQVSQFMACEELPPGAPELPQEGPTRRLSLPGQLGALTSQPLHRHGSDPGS
Chain of Cytochrome P450 2C19 (Homo sapiens) (P33261 whole entry, looked up): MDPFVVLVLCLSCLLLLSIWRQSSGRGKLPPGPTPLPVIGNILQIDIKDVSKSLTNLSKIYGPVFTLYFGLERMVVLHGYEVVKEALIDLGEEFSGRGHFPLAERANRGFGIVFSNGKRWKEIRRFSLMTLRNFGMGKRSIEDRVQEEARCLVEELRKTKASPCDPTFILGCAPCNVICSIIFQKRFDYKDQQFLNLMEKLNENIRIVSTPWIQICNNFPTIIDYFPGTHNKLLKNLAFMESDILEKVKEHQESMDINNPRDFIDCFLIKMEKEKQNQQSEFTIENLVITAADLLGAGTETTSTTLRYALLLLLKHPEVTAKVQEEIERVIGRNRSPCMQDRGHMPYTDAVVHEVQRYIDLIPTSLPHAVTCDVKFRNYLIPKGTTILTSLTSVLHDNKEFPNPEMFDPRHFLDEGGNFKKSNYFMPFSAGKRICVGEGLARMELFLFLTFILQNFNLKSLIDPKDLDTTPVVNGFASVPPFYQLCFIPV
Chain of Nuclear receptor subfamily 1 group I member 2 (Homo sapiens) (O75469 whole entry, looked up): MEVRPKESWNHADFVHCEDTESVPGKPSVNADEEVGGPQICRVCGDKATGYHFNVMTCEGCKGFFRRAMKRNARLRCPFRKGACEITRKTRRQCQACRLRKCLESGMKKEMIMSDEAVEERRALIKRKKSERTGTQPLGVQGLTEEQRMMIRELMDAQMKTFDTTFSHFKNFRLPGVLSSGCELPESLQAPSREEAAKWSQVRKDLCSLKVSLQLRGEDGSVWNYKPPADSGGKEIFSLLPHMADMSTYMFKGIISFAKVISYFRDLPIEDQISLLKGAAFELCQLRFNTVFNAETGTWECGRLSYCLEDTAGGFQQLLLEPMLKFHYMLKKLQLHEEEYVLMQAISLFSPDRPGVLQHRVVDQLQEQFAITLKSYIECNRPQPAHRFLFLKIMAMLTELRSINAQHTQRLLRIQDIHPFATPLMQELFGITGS
Chain of Cytochrome P450 2D6 (Homo sapiens) (P10635 whole entry, looked up): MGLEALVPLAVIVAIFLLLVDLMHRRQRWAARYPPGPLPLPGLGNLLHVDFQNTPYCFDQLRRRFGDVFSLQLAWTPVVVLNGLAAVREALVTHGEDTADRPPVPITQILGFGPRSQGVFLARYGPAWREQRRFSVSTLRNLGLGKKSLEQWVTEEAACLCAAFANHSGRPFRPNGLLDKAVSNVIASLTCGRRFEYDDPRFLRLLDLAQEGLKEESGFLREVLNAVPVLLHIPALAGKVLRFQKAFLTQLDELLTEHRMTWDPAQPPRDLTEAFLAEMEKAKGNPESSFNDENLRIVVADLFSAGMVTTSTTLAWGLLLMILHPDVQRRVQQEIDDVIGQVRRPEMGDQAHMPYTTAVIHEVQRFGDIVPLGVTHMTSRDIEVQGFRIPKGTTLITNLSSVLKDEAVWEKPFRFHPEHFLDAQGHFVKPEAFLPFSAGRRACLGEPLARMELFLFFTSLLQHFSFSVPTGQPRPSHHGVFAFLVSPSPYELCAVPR
Chain of Nuclear receptor subfamily 1 group I member 2 (Rattus norvegicus) (Q9R1A7 whole entry, looked up): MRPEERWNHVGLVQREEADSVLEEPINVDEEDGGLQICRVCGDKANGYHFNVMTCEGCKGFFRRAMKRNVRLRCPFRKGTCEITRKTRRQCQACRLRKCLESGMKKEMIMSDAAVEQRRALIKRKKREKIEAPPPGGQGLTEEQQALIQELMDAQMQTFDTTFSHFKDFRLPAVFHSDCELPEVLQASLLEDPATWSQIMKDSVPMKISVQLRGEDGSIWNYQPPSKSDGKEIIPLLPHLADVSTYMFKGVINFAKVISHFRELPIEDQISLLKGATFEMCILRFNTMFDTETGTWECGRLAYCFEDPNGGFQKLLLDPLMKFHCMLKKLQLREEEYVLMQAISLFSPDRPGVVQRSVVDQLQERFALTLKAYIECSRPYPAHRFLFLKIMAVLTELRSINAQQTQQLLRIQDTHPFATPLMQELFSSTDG
Chain of Cytochrome P450 3A4 (Homo sapiens) (P08684 whole entry, looked up): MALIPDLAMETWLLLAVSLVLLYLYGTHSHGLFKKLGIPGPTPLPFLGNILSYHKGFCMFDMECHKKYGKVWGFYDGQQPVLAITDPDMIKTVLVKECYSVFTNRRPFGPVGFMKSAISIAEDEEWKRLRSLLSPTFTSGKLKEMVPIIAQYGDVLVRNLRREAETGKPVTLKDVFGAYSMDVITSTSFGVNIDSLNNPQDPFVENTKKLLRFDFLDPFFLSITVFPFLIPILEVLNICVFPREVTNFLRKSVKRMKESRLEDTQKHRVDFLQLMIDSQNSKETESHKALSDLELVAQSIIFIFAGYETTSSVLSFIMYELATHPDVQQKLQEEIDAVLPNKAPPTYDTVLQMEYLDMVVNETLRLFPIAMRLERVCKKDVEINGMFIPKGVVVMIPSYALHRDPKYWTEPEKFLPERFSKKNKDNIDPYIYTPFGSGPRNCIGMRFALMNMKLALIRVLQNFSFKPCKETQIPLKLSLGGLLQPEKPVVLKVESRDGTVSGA

C[N+](C)(C)CCCCCCCCCC[N+](C)(C)C
inactive: Potency [1] | Potency [2] | outcome [3] | Potency [4] | Potency [5] | max activation [6] -3.83% | Potency [7] | Potency [8] | Potency [9] | Potency [10] | Potency [11]

O=C(c1ccccc1O)c1ccccc1O
inactive: Potency [1] | outcome [12] | outcome [3] | Potency [4] | Potency [11]
active: Potency [5] 60.5 µM | Potency [8] 24.9 µM | Potency [9] 11.1 µM | Potency [10] 62.6 µM | Potency [13] 3.52 µM

CC(C(=O)O)c1cccc(Oc2ccccc2)c1 (configuration not stated)
inactive: Potency [1] | outcome [12] | outcome [3] | Potency [4] | max activation [6] -0.273% | Potency [9] | Potency [13] | Potency [11]

O=C(O)CCCC[P+](c1ccccc1)(c1ccccc1)c1ccccc1
inactive: Potency [1] | outcome [12] | Potency [2] | Potency [4] | Potency [5] | Potency [9] | Potency [10] | Potency [13] | Potency [11] | Potency [14]

c1coc(CNc2ncnc3nc[nH]c23)c1
inactive: outcome [12] | Potency [2] | Potency [4] | Potency [11]

CCOc1ccc2nc(S(N)(=O)=O)sc2c1
active: Potency [13] 4.07 µM
inactive: Potency [1] | outcome [12] | Potency [2] | Potency [4] | Potency [9] | Potency [11] | Potency [14]

CCOC(=O)c1cnc2c(cnn2CC)c1NN=C(C)C
active: Potency [9] 30.9 µM | Potency [13] 2.04 µM
inactive: Potency [1] | outcome [12] | Potency [2] | Potency [4] | Potency [7] | Potency [11]

O=C1c2ccccc2C(=O)c2cc(O)ccc21
inactive: outcome [12] | Potency [2] | outcome [3] | Potency [11]
active: Potency [5] 17.2 µM | Potency [9] 22.5 µM | Potency [10] 25.2 µM | Potency [13] 7.11 µM
